NR3A LBD binder: binders of NR3A ligand-binding domain, primary screen, biophysical, differential scanning fluorimetry, uHTS | NR3A LBD differential scanning fluorimetry, Tm shift; 0% = protein alone, 100% = glycine-bound protein | Glutamate receptor ionotropic, NMDA 3A (GRIN3A) ligand-binding domain | hit rate 2.5% among 340,000 | Tm shift relative to glycine control, % at 25 µM;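 active = melting temperature shift of at least 10% of the positive control shift, at one fixed dose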
FAS-TE inh: FAS thioesterase domain inhibitors, primary screen, biochemical, fluorescence intensity, uHTS; recombinant FAS-TE, OMFH fluorogenic substrate, fluorescence endpoint; inhibition, % at 15 µM; hit rate 0.67% among 360,000; AID 602261, 2012;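 active = compounds whose normalised, plate-corrected inhibition of enzyme fluorescence in the single-dose primary screen is 50% or more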;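 also: 0% = DMSO with enzyme and 100% = substrate without enzyme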
Target sequence (P49327 whole entry, looked up, the tested form may be a part): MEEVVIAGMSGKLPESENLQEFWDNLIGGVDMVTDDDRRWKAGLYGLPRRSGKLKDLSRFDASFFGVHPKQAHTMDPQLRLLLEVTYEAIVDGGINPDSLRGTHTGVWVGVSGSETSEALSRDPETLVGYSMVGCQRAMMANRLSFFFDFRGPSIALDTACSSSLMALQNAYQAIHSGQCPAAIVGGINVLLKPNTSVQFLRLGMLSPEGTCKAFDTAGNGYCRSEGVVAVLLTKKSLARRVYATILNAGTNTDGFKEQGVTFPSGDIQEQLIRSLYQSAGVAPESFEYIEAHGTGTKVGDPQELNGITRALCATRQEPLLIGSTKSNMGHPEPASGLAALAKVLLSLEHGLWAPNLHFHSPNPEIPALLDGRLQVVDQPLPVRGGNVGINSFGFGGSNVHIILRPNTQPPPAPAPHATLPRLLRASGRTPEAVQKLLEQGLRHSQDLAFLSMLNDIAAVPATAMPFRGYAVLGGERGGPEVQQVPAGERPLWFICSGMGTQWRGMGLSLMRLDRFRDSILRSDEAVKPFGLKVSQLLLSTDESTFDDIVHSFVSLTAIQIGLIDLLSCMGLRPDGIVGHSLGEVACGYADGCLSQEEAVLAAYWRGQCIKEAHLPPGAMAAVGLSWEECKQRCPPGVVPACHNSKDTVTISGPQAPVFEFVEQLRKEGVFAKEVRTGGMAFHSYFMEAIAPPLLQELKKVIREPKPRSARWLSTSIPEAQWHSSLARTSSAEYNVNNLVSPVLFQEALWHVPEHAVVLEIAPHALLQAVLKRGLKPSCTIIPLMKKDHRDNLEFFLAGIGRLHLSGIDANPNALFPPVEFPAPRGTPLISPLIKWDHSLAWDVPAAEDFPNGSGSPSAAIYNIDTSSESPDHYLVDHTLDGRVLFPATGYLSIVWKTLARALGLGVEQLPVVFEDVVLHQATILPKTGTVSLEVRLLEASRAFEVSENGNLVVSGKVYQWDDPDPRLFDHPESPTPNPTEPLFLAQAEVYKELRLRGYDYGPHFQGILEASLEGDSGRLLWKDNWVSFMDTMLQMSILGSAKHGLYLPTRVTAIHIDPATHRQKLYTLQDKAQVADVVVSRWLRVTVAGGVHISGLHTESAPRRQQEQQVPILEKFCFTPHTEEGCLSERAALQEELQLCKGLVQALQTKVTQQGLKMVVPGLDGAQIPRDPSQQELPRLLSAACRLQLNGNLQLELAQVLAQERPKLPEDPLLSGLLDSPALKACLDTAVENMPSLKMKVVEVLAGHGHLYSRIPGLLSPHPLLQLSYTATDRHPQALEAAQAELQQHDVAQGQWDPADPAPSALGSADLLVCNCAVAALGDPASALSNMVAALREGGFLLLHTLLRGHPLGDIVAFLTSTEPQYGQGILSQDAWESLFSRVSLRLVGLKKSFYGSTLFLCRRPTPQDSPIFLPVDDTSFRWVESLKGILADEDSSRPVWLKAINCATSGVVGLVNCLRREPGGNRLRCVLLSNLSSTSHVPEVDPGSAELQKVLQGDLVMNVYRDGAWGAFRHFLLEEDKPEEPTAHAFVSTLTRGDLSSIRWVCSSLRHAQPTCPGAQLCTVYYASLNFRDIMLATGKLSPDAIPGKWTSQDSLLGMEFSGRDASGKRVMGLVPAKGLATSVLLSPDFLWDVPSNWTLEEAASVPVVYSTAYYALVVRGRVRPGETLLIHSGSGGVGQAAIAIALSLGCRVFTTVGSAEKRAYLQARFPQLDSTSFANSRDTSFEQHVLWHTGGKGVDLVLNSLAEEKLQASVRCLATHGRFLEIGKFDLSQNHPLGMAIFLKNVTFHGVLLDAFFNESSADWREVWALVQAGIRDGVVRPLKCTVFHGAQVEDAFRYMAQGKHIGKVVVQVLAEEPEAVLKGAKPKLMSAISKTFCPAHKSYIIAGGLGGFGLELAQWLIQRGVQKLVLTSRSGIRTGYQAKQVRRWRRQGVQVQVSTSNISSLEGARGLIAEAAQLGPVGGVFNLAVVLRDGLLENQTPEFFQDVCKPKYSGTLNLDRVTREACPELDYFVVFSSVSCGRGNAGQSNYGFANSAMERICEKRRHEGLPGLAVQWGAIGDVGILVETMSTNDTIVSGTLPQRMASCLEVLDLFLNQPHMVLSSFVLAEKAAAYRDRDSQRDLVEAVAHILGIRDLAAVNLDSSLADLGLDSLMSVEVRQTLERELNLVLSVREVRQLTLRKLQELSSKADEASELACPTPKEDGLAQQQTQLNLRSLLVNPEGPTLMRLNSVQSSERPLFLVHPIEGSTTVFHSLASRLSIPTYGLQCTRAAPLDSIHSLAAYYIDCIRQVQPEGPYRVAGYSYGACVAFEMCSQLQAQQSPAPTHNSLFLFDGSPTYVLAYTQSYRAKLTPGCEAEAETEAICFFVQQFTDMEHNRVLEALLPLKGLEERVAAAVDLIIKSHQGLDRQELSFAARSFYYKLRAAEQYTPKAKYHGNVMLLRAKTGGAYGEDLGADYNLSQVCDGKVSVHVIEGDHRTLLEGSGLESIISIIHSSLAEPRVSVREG
rCAG RNA binder: binders of r(CAG) RNA repeats, primary screen, biochemical, fluorescence. r(CAG) RNA repeat, TO-PRO-1 dye displacement fluorescence. inhibition, % at 3 µM. hit rate 1.3% among 370,000. AID 651821, 2012;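 active = inhibition above the plate cutoff, the mean of all test compounds on that plate plus 3 SD, cut at about 35% in these data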;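 also: 0% = DMSO alone and 100% = 100 µM mitoxantrone as full dye displacement; higher means more dye released from RNA so lower well fluorescence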
NadD inh: inhibitors of S. aureus NadD, primary screen, biochemical, colorimetric, uHTS; Nicotinate-nucleotide adenylyltransferase NadD (Staphylococcus aureus N315); purified NadD enzyme, colorimetric absorbance read-out; inhibition, % at 20 µM; hit rate 0.78% among 360,000; AID 602399, 2012; in the data active = inhibition above about 26%
FAS-TE inh conf: FAS thioesterase domain inhibitors, confirmation, biochemical, fluorescence intensity, single concentration | recombinant FAS-TE, OMFH fluorogenic substrate | inhibition, % at 15 µM | AID 624325, 2012 | shares compounds with FAS-TE inh | hit rate 45% among 2,300;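 active = compounds inhibiting the enzyme by at least 50% at 15 µM in any one of the replicates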;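 also: 0% = enzyme with DMSO only and 100% = wells lacking enzyme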
Starred values were filed as active, the others as inactive; . = no result shown. In the library only some 4.3% were active in any assay of this set; here they are far more common.

SMILES | NR3A LBD binder | FAS-TE inh | rCAG RNA binder | NadD inh | FAS-TE inh conf
CN(C)Cc1csc(NC(=O)Nc2cccc(Cl)c2)n1 | . | -3 | 22 | -1 | .
COc1cc(NC(=O)c2ccccc2)c(C)cc1NC(=O)CSc1nnc(COc2ccccc2)n1Cc1ccco1 | . | . | 6 | . | .
COC(=O)c1cc(C(=O)NCCN2C(=O)S/C(=C\c3cccs3)C2=O)cc([N+](=O)[O-])c1 | -3 | 60* | 7 | 3 | 5
CCCNC(=O)c1ccc(N2CCC3(CC2)CC(c2cccc(Br)c2)=NO3)c(NC(=O)c2c(Cl)cccc2Cl)c1 | 2 | 54* | 13 | 20 | 16
COCCCNC(=O)C[C@H]1C[C@H](C(=O)N2CCOCC2)[C@@]2(CCC3CCCC3)c3[nH]c4cc(-c5ccco5)ccc4c3CCN2C1=O | 0 | 59* | 12 | -8 | 29*
CCOc1ccc(C(=O)COC(=O)c2cc([N+](=O)[O-])ccc2N2CCOCC2)cc1 | 2 | 69* | -2 | -10 | 63*
C[C@H]1COc2cccc(N3CCSCC3)c2S(=O)(=O)N1C | . | . | 0 | . | .
C[C@H]1CN([C@@H](C)CO)C(=O)c2cc(NC(=O)Nc3cccc4ccccc34)ccc2O[C@@H]1CN(C)Cc1ccc(-c2ccccc2)cc1 | 11* | 60* | 11 | 27 | 16
Cn1nc([N+](=O)[O-])c(C(C#N)c2ccccn2)c(Cl)c1=O (stereo unspecified) | 0 | 14 | 5 | 3 | .
N#CC(C#N)=C1SC(=Nc2ccccc2)C(=Nc2ccccc2)N1c1ccccc1 | -8 | 57* | 5 | 12 | 37
O=C(OC12CCCN(C1)/C(=C/c1ccncc1)C2)c1ccccc1 (stereo unspecified) | . | . | 3 | . | .
O=C(Nn1c(C2CCCCC2)nc2ccccc2c1=O)c1ccc(Cl)c([N+](=O)[O-])c1 | 3 | 57* | 28 | 0 | 60*
C[C@H]1C2CC(OC(=O)Nc3ccc4c(c3)OCO4)C(C2)[C@H]2CCCCN21 (stereo partly specified) | . | . | 0 | . | .
COc1ccc(C(=O)c2c(C)oc3ccc(O)cc23)cc1 | 0 | 2 | 1 | -11 | .
Cc1cccc(N2CCN(C(=O)CNC(=O)c3cccc([N+](=O)[O-])c3)CC2)c1C | -2 | 85* | -1 | 4 | 67*
COCCCn1c(=N)c(C(N)=S)cc2c(=O)n3cccc(C)c3nc21 | 3 | -6 | 11 | 28 | .
CCc1c(-c2cccc(F)c2)ncn1CCc1ccccc1OC | . | . | -3 | . | .
CCNc1ccc(C(=O)N/N=C/c2c(C)nn(-c3ccccc3)c2N2CCCC2)cc1[N+](=O)[O-] | 3 | 70* | 2 | 12 | 22
COCCNC(=O)c1cc2c(s1)-c1ccc(Cl)cc1SC2 | -12 | 8 | 5 | -12 | .
CCCN(CC(=O)Nc1ccc(F)c(F)c1F)C(=O)c1cc([N+](=O)[O-])ccc1N1CCOCC1 | 1 | 54* | -3 | -1 | 52*
Fc1ccc2cnc(-c3ccsc3)cc2c1 | . | . | 3 | . | .
CC(C)c1ccc(CSc2ccc(S(=O)(=O)N3CCOCC3)cn2)cc1 | 3 | 69* | 3 | -5 | 36*
Oc1ccc(C[C@@H](CN2CCC[C@@H]2CN2C(=S)NC[C@@H]2Cc2ccccc2)N2C[C@H](Cc3ccccc3)N(CCc3ccccc3)C2=S)cc1 | . | -85 | 13 | 20 | .
O=C(CSc1nnc(-c2ccccn2)n1-c1ccccc1)c1ccc(Cl)c(Cl)c1 | . | . | 1 | . | .
CCOC(=O)c1c(-c2ccccc2)csc1NC(=O)c1cc(S(=O)(=O)N2CCOCC2)ccc1C | 3 | 52* | 10 | -1 | 17
SMILES | NR3A LBD binder | FAS-TE inh | rCAG RNA binder | NadD inh | FAS-TE inh conf
CCOC(=O)N1CCN(C(=O)C[C@H]2C(=O)N(Cc3ccc(OC)cc3)C3=CCCC[C@@]32C(=O)OCC)CC1 | . | . | -2 | . | .
COC(=O)c1cc(-c2cc(Cl)ccc2OC)c(=O)n2c1CCC2 | . | . | 0 | . | .
COc1ccc(NC(=O)Nc2cccc3c2O[C@H](CN(C)C(=O)Nc2ccc(C(F)(F)F)cc2)[C@@H](C)CN([C@H](C)CO)C3=O)cc1 | 0 | 52* | . | -8 | 56*
O=C(NC1CCCCN(Cc2cccc(Cl)c2)C1=O)c1cccc(F)c1 (stereo unspecified) | . | . | 0 | . | .
Cc1ccc(NC(=O)C(OC(=O)c2ccc(C=O)cc2)c2ccccc2)cc1Cl (stereo unspecified) | 6 | 50* | . | 18 | 11
Cc1cccc(Nc2ncccc2C(=O)O)c1C | 1 | -2 | 3 | -4 | .
Cc1cccc([C@@H]2[C@@H]3C(=O)N(Cc4ccccc4)C(=O)[C@@H]3[C@]3(CC(C)C)C(=O)N(c4cccc(F)c4)C(=O)N23)c1 | -5 | 72* | 5 | 3 | 26
Nc1cc(-c2ccc(OC(F)(F)F)cc2)nn1-c1ccc(Cl)c(Cl)c1 | 24* | 58* | 11 | 1 | 25
COc1cc2c(-c3ccc4[nH]ccc4c3)c(-c3ccc(C#N)cc3)oc(=O)c2cc1OC | -8 | 55* | 9 | 1 | 28
COc1ccc(S(=O)(=O)N(C)C)cc1NC(=O)[C@H](Cc1ccccc1)N1C(=O)c2ccccc2C1=O | -1 | 65* | 6 | -2 | 38
COC(=O)N1C(=O)[C@](c2ccccc2)(C2CCCC2)N1C(=O)OC | 0 | 80* | 4 | -9 | 90*
C=CCN1C(C(=O)OC)CN(Cc2cn(Cc3ccc(C)cc3)nn2)CCS1(=O)=O (stereo unspecified) | . | . | -1 | . | .
Cc1nn(-c2ccccc2)c(C)c1/C=N/NC(=O)c1[nH][nH]c(=O)c1C | . | . | 3 | . | .
CCCC(C)C(=O)Nc1cc([N+](=O)[O-])ccc1Cl (stereo unspecified) | 0 | 52* | 0 | 1 | 64*
Cc1oc2c(c(C)nn2-c2ccccc2)c(=O)c1Cl | . | . | 3 | . | .
COc1ccc(NC(=O)c2ccc(C#N)cc2)cc1NS(=O)(=O)c1ccc(F)cc1 | 0 | 0 | 6 | -8 | .
COc1ccc(C(=O)NCC(=O)N2CCN(c3ccc(Cl)cc3)CC2)cc1 | -6 | -7 | 5 | -2 | .
CC(NCc1ccco1)C(=O)N1CCCC1 (stereo unspecified) | . | . | 6 | . | .
Cc1cccc(Cn2cc(CN3CC(N4CCN(CCOC(=O)c5cc6ccccc6o5)CC4)CS3(=O)=O)nn2)c1 (stereo unspecified) | . | . | 6 | . | .
COC(=O)c1ccc(Nc2nnc(-c3ccc(C)c(S(=O)(=O)NCC4CCCO4)c3)c3ccccc23)cc1 (stereo unspecified) | -5 | 67* | 0 | 17 | 21

Screens deposited in PubChem by several laboratories.
